PubChem BioAssay (NCI)
Compounds without any hit were thinned out: in the full panel of roughly 83,000, 20% have a hit.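 Negative percent growth values reflect cell death: -40 means 40% of the cells present at the start died, and -100 means all died.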 The source made the active and inactive calls. The calls were made as follows: active = growth percent below 10; inactive = the rest.

Columns and labels:
Test in all cases: NCI-60 one-dose screen, 48 h (100 = growth as untreated, 0 = no growth, -100 = all killed)
Settings in all cases: 10 µM unless noted
NCI-H23 lung = tested on: NCI-H23 lung
NCI-H322M lung = tested on: NCI-H322M lung
HOP-62 NSCLC = tested on: HOP-62 NSCLC
NCI-H460 lung = tested on: NCI-H460 lung
HOP-92 NSCLC = tested on: HOP-92 NSCLC
NCI-H522 lung = tested on: NCI-H522 lung
A549/ATCC NSCLC = tested on: A549/ATCC NSCLC
786-0 renal = tested on: 786-0 renal
COLO 205 colon = tested on: COLO 205 colon
DU-145 prostate = tested on: DU-145 prostate
K-562 leukemia = tested on: K-562 leukemia
MALME-3M melanoma = tested on: MALME-3M melanoma
MDA-MB-231 breast = tested on: MDA-MB-231 breast
RXF 393 renal = tested on: RXF 393 renal
SF-268 CNS = tested on: SF-268 CNS
SF-295 CNS = tested on: SF-295 CNS
SF-539 CNS = tested on: SF-539 CNS
UACC-257 melanoma = tested on: UACC-257 melanoma
M14 melanoma = tested on: M14 melanoma
HCT-15 colon = tested on: HCT-15 colon

Measured: growth

COc1ccc(CCN2CCC(CN(C)Cc3cnn(-c4ccccc4)c3)CC2)cc1
active: NCI-H460 lung 3.48% | A549/ATCC NSCLC 4.78% | M14 melanoma -19.2%
inactive: NCI-H23 lung 31.9% | NCI-H322M lung 46.4% | HOP-62 NSCLC 30% | HOP-92 NSCLC 37.3% | NCI-H522 lung 43.7% | 786-0 renal 25.6% | COLO 205 colon 30.1% | DU-145 prostate 28.6% | K-562 leukemia 10.4% | MALME-3M melanoma 18.4% | MDA-MB-231 breast 21.6% | RXF 393 renal 35% | SF-268 CNS 21% | SF-295 CNS 47.5% | SF-539 CNS 19.7% | UACC-257 melanoma 19.1% | HCT-15 colon 26.2%

Nc1ccccc1-c1ccc(-c2ccc(Cl)cc2)c2c1[nH]c1ccccc12
inactive: NCI-H23 lung 77% | NCI-H322M lung 64% | HOP-62 NSCLC 79.5% | NCI-H460 lung 88.6% | NCI-H522 lung 73.5% | A549/ATCC NSCLC 67.9% | 786-0 renal 76.5% | COLO 205 colon 78.5% | DU-145 prostate 75.9% | K-562 leukemia 58.9% | MALME-3M melanoma 90.2% | MDA-MB-231 breast 62.2% | RXF 393 renal 53.4% | SF-268 CNS 64.8% | SF-295 CNS 88.2% | SF-539 CNS 86.3% | UACC-257 melanoma 81% | M14 melanoma 49.3% | HCT-15 colon 73.2%
active: HOP-92 NSCLC 7.99%

NCCNc1nc2ccc(F)cc2c2c(=O)c3cc(F)ccc3sc12
inactive: NCI-H23 lung 70.9% | NCI-H322M lung 60.6% | HOP-62 NSCLC 56.5% | HOP-92 NSCLC 17.4% | NCI-H522 lung 30.9% | A549/ATCC NSCLC 43.7% | 786-0 renal 58.6% | MALME-3M melanoma 99% | RXF 393 renal 52.3% | SF-268 CNS 48.9% | SF-295 CNS 82.3% | SF-539 CNS 73.6% | UACC-257 melanoma 79.4% | M14 melanoma 15.7% | HCT-15 colon 20.9%
active: NCI-H460 lung -54.7% | COLO 205 colon -52.2% | DU-145 prostate 7.23% | K-562 leukemia -44.2% | MDA-MB-231 breast 6.98%

O=C(NC1CCN(Cc2ccccc2)CC1)c1cc2nc(-c3ccc(Cl)s3)cc(C(F)(F)F)n2n1
inactive: NCI-H23 lung 90.8% | NCI-H322M lung 113% | HOP-62 NSCLC 70.7% | NCI-H460 lung 26.6% | HOP-92 NSCLC 51.9% | A549/ATCC NSCLC 81.9% | 786-0 renal 102% | DU-145 prostate 83.3% | MDA-MB-231 breast 57.1% | RXF 393 renal 94.8% | SF-268 CNS 66.7% | M14 melanoma 48.7% | HCT-15 colon 94.7%
active: NCI-H522 lung -31.9% | COLO 205 colon -48.6% | K-562 leukemia 5.49% | MALME-3M melanoma -84.1% | SF-295 CNS -68.6% | SF-539 CNS 2.96% | UACC-257 melanoma -65.5%

COc1ccccc1C(=O)O/N=C(\N)Cc1cccc2ccccc12
inactive: NCI-H23 lung 80.9% | NCI-H322M lung 97.6% | HOP-62 NSCLC 94.6% | NCI-H460 lung 70.7% | HOP-92 NSCLC 91% | NCI-H522 lung 85% | A549/ATCC NSCLC 70.1% | 786-0 renal 106% | COLO 205 colon 67.8% | DU-145 prostate 99.1% | K-562 leukemia 75.7% | MALME-3M melanoma 23.6% | MDA-MB-231 breast 77.3% | RXF 393 renal 102% | SF-268 CNS 80.9% | SF-295 CNS 52.2% | SF-539 CNS 97.2% | UACC-257 melanoma 73.9% | M14 melanoma 86.3% | HCT-15 colon 75.7%

Cc1ccc(S(=O)(=O)c2c(COC(=O)c3cccc(C)c3)c(-c3ccccc3)nn2C)cc1
active: NCI-H322M lung -4.7% | NCI-H522 lung -33.1% | A549/ATCC NSCLC -32.7% | COLO 205 colon -95.9% | K-562 leukemia -23% | MALME-3M melanoma -47.5%
inactive: NCI-H23 lung 94.5% | HOP-62 NSCLC 18.1% | NCI-H460 lung 102% | HOP-92 NSCLC 71.4% | 786-0 renal 106% | DU-145 prostate 116% | MDA-MB-231 breast 14.3% | RXF 393 renal 93.4% | SF-268 CNS 68.3% | SF-295 CNS 54.7% | SF-539 CNS 21.4% | UACC-257 melanoma 83.5% | M14 melanoma 89.9% | HCT-15 colon 62.2%

COc1cccc(C2=NN3C(C2)c2ccccc2OC3c2ccc(/C=C3\SC(=O)NC3=O)cc2)c1 (stereo not given)
inactive: NCI-H23 lung 92.3% | NCI-H322M lung 97.8% | HOP-62 NSCLC 110% | NCI-H460 lung 101% | HOP-92 NSCLC 106% | NCI-H522 lung 87.8% | A549/ATCC NSCLC 103% | 786-0 renal 95.6% | COLO 205 colon 119% | DU-145 prostate 106% | K-562 leukemia 105% | MALME-3M melanoma 105% | MDA-MB-231 breast 95.4% | RXF 393 renal 105% | SF-268 CNS 94.6% | SF-295 CNS 94.3% | SF-539 CNS 102% | UACC-257 melanoma 106% | M14 melanoma 104% | HCT-15 colon 95.2%

O=C(Nc1ccc(I)cc1F)c1cc(Br)ccc1O
active: NCI-H23 lung 3.44% | NCI-H322M lung 7.16% | HOP-62 NSCLC -5.03% | NCI-H460 lung 2.62% | HOP-92 NSCLC -10.8% | NCI-H522 lung -7.93% | A549/ATCC NSCLC 7.17% | 786-0 renal 1.97% | K-562 leukemia 8.5% | MALME-3M melanoma -27.4% | MDA-MB-231 breast -21.2% | RXF 393 renal 2.4% | SF-268 CNS 7.21% | SF-295 CNS -64.9% | SF-539 CNS 0.872% | UACC-257 melanoma -18.2% | M14 melanoma -10.4% | HCT-15 colon 0.459%
inactive: COLO 205 colon 46.9% | DU-145 prostate 14.2%

Cn1cc([C@@H]2Nc3ccc4[nH]ncc4c3[C@H]3[C@H]4CCC(C4)[C@H]32)c(C(F)(F)F)n1
active: NCI-H522 lung 2.48%
inactive: NCI-H23 lung 90.6% | NCI-H322M lung 89.5% | HOP-62 NSCLC 53% | NCI-H460 lung 27.9% | HOP-92 NSCLC 64.1% | A549/ATCC NSCLC 41.1% | 786-0 renal 59.1% | COLO 205 colon 52.7% | DU-145 prostate 72.9% | K-562 leukemia 15.7% | MALME-3M melanoma 40.2% | MDA-MB-231 breast 61.6% | RXF 393 renal 53.4% | SF-268 CNS 53% | SF-295 CNS 37.7% | SF-539 CNS 41.1% | UACC-257 melanoma 50.1% | M14 melanoma 27.5% | HCT-15 colon 30.8%

CCOC(=O)c1cc2c(n1Cc1ccccc1OC)-c1oncc1CCC2
inactive: NCI-H23 lung 45.3% | NCI-H322M lung 86% | HOP-62 NSCLC 45.3% | NCI-H460 lung 18.4% | HOP-92 NSCLC 57% | NCI-H522 lung 19.2% | A549/ATCC NSCLC 36.6% | 786-0 renal 49.6% | DU-145 prostate 33.2% | K-562 leukemia 10.5% | MALME-3M melanoma 20.7% | MDA-MB-231 breast 53% | SF-268 CNS 57.6% | SF-295 CNS 17% | UACC-257 melanoma 50.4% | M14 melanoma 35% | HCT-15 colon 30.9%
active: COLO 205 colon 2.53% | RXF 393 renal 5.36% | SF-539 CNS 3.92%

O=c1oc2ccc(I)cc2c(=O)n1-c1ccc(F)cc1F
active: NCI-H23 lung 6.34% | NCI-H322M lung 9.77% | HOP-62 NSCLC 2.25% | NCI-H460 lung 6.35% | HOP-92 NSCLC -29.9% | NCI-H522 lung -7.49% | A549/ATCC NSCLC 6.11% | K-562 leukemia 7.26% | MALME-3M melanoma -21% | SF-268 CNS 9.2% | SF-295 CNS 3.91% | UACC-257 melanoma -4.46%
inactive: 786-0 renal 21.3% | COLO 205 colon 104% | DU-145 prostate 15.5% | MDA-MB-231 breast 33.3% | RXF 393 renal 11.1% | SF-539 CNS 13.7% | M14 melanoma 21% | HCT-15 colon 15.6%

COc1cc(C(C)n2cc(-c3ccccc3)nn2)ccc1OC1CCCCC1 (stereo not given)
inactive: NCI-H23 lung 47.7% | NCI-H322M lung 78.1% | HOP-62 NSCLC 69.4% | NCI-H460 lung 70.5% | HOP-92 NSCLC 69.9% | NCI-H522 lung 50.3% | A549/ATCC NSCLC 61.6% | 786-0 renal 78.1% | COLO 205 colon 97.9% | DU-145 prostate 84.3% | K-562 leukemia 25.9% | MALME-3M melanoma 87.7% | MDA-MB-231 breast 77.9% | RXF 393 renal 98% | SF-268 CNS 78.2% | SF-295 CNS 41.2% | SF-539 CNS 65% | UACC-257 melanoma 52.1% | M14 melanoma 79.1% | HCT-15 colon 61.2%

COc1ccc2oc(=O)cc(Cn3cc(Cn4cnc5c4c(=O)n(C)c(=O)n5C)nn3)c2c1
inactive: NCI-H23 lung 101% | NCI-H322M lung 101% | HOP-62 NSCLC 101% | NCI-H460 lung 105% | HOP-92 NSCLC 104% | NCI-H522 lung 98.6% | A549/ATCC NSCLC 103% | 786-0 renal 98% | COLO 205 colon 110% | DU-145 prostate 105% | K-562 leukemia 103% | MALME-3M melanoma 91.5% | MDA-MB-231 breast 98% | RXF 393 renal 120% | SF-268 CNS 100% | SF-295 CNS 102% | SF-539 CNS 94% | UACC-257 melanoma 98% | M14 melanoma 100% | HCT-15 colon 105%
